# TSHR antagonist: human thyrotropin receptor antagonism; P16473; TSHR-expressing cells, TSH-stimulated cAMP HTRF, 2 h; active compounds read low; activity change, negative = inhibition, % at 11.5 µM; 330,000 compounds, 0.2% hits;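 active = activity change below a set negative limit, meaning inhibition stronger than a set level, cut at about -70% in these data; inconclusive = activity change between two set negative limits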; also: % is scaled to controls: 0 for no effect and ±100 for the full control effect
#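 TSHR-expressing cells were treated with compounds, then stimulated with TSH at EC80 (4nM final) for 2 hours at 37 deg C. Cellular cAMP was measured by HTRF competition between lysate cAMP and cAMP-d2 for a cryptate-labelled anti-cAMP antibody.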
# RXFP1 ag: activates the human relaxin receptor RXFP1; HEK293T-RXFP1 cAMP TR-FRET, 30 min; response scale: percent of porcine relaxin response, buffer zero; Potency, µM (highest dose often 57.5 µM), inactives show top-dose activation, most hits filed as activators; 370,000 compounds, 0.3% hits; active = well fitted activation curve with a large enough effect; inconclusive = small, poorly fitted or top-dose-only effect; also: potency is read from the fitted curve at half-maximal effect; % is scaled to controls: 0 for no effect and ±100 for the full control effect; nearly all actives have a fitted effect of over 60% in size
# Target sequence (Q9HBX9 whole entry, looked up): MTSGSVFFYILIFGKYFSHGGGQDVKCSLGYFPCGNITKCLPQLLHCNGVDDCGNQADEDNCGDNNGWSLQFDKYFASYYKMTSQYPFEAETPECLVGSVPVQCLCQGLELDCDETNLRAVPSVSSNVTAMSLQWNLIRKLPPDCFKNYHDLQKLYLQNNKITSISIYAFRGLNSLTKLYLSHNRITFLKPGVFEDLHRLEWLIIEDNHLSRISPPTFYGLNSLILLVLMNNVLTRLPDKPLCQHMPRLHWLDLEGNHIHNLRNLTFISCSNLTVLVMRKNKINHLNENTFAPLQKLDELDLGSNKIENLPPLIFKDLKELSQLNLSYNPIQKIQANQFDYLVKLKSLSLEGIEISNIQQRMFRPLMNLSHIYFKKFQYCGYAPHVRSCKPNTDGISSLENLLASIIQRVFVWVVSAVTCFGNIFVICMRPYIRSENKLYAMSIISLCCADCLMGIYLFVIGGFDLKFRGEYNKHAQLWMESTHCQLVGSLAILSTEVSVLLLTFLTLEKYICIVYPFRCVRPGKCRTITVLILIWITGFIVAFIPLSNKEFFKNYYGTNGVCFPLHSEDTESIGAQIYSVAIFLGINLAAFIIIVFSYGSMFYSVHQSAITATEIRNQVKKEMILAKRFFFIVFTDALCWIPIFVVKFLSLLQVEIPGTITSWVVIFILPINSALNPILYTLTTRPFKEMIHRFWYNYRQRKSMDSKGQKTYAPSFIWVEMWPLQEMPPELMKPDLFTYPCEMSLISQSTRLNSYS
#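 cAMP rise read by TR-FRET after 30 min, 37C compound exposure (up to 58 uM) in RXFP1-transfected HEK293 cells with Ro 20174 present. EC50 from Hill-equation fits, with 29 nM porcine relaxin as 100% and buffer as basal.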
# gsp antagonist: gsp mutant antagonism; Potency, µM (highest dose often 76.9 µM), for inactives: top-dose activity change, negative = inhibition, hits mostly inhibitors; AID 624288; gsp-mutant cells, cAMP HTRF, 30 min; 340,000 compounds, 0.4% hits; calls by dose curve; cell line not stated here;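 also: intracellular cAMP measured with PDE inhibitor Ro 20-1724 present during compound exposure; potency is read from the fitted curve at half-maximal effect; % is scaled to controls: 0 for no effect and ±100 for the full control effect; nearly all actives have a fitted effect of over 65% in size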
#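 Cells in G418 medium, seeded 16-24 h, 37C; buffer exchange to DPBS + 1 mM CaCl2, 0.5 mM MgCl2, 0.05% BSA; cpds in DMSO + […] (300 uM stock), 30 min 37C; HTRF cAMP detection.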
# RXFP1 antag: antagonists of human relaxin receptor RXFP1 | 350,000 compounds, 0.59% hits | Q9HBX9 | activity change, negative = inhibition, % at 57.5 µM | HEK293-RXFP1, relaxin-stimulated cAMP HTRF, 30 min; active compounds read low;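 active = activity change of -60% or lower, but not beyond a set lower limit; inconclusive = change between -60% and -40%, or beyond the set limit; inactive = change above -40%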; also: % is scaled to controls: 0 for no effect and ±100 for the full control effect
# gsp ag: activates gsp, the McCune-Albright syndrome mutation. gsp mutant cells, cAMP HTRF, 30 min. Potency, µM (highest dose often 76.9 µM), for the others: at the top dose activation (cAMP increase), hits mostly activators. 340,000 compounds, 0.13% hits. AID 624287; active = well fitted activation curve with a large enough effect; inconclusive = small, poorly fitted or top-dose-only effect, or another doubt; inactive = no such curve, though single readings can be large or run the other way; cell line not stated here;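 also: phosphodiesterase inhibitor Ro 20-1724 added with compounds to block cAMP breakdown; potency is read from the fitted curve at half-maximal effect; nearly all actives have a fitted effect of over 60% in size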
#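 Cells stably selected in G418 were plated at 2000/well, grown 16-24 hr, then given compounds in DMSO with the PDE inhibitor […] (300 uM solution added) for 30 min at 37C; cAMP was read by HTRF.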
# An asterisk follows results filed as active; i = inactive; ? = inconclusive; · = no result shown; [ ] = another dose, or the depositor's remark. This is a sample that favours compounds with a hit; in the whole collection about 1% have one here.
SMILES,TSHR antagonist,RXFP1 ag,gsp antagonist,RXFP1 antag,gsp ag
COc1ccc(-c2nn(-c3ccccc3)cc2/C=C2/SC(=S)N(CCC(=O)O)C2=O)c(C)c1,-3.1,0.6%,31.6µM*,-3.8,-4.2%
S=c1[nH]c2nc(Cl)c(Cl)nc2[nH]1,·,·,·,2.5,12.6µM*
CS(=O)(=O)Nc1ccc(C2=NN(C(=O)c3ccccc3)C(c3cccs3)C2)cc1 (stereo not given),-8.9,0.0%,?,1.0,?
CCOc1ccc(/C=N/NC(=O)c2cc3ccccc3cc2OC)cc1,-19.6,5.0%,28.2µM*,-0.1,-12.3%
COC(=O)CSc1nc2sccc2c(=O)n1-c1ccccc1,-6.0,2.3%,6.3%,-3.7,-3.2%[15.4 µM]
O=C(CCS(=O)(=O)c1ccc(Br)cc1)NCc1ccc(F)cc1,-126.0*,-1.1%,-3.5%,0.3,-14.2%
CC(=O)c1cc(-c2ccccc2)n(CCC(=O)Nc2ccc(C)cc2C)c1C,·,0.0%,·,-62.2*,·
CC(c1ccccc1)N1CCC(CNC(=S)Nc2cccc(Cl)c2)C1 (stereo not given),7.5,-1.3%,7.1%,?,28.2µM*
Cc1cccc(-n2nnnc2S(C)(=O)=O)c1,·,0.4%,·,-83.9*,·
CCn1c(=O)n(-c2ccc(F)cc2)c(=O)c2sc3ccccc3c21,·,10.6%,·,·,·
CSc1cccc(NC(=O)C2CCN(S(=O)(=O)c3cnc[nH]3)CC2)c1,27.1,2.9%,10.4%,-62.5*,-5.8%
CCOc1ccccc1NC(=O)N1CC(CC)Oc2ccccc21 (stereo not given),·,-0.6%,·,-80.5*,·
Cc1ccc(CCNS(=O)(=O)c2c(C)nc3sc(C)c(C)n3c2=O)cc1,·,3.0%,·,-4.4,·
Cc1ccccc1-c1noc(CSc2nnc(Cc3ccccc3)n2-c2ccc(F)cc2)n1,·,-0.8%,·,-25.9,·
CC(=O)c1c(O)cc(O)cc1CC(=O)O,-8.5,0.3%,-7.3%,·,·
O=C1CSc2ccc(C(=O)Nc3cccc(S(=O)(=O)Nc4ccc(Br)cc4)c3)cc2N1,?,1.8%,39.8µM*,-13.2,-14.8%
O=C(CCCn1c(=S)[nH]c2cc3c(cc2c1=O)OCO3)NCc1ccco1,-12.0,6.2%,9.9%,-63.6*,3.7%[15.4 µM]
N#C/C(=C\c1ccccc1)C(=O)NCc1ccc(F)cc1,-12.6,1.1%,6.5%,-65.1*,7.3%
CC(=O)N1CC(=O)N=C1SCC(=O)Nc1nc(C)c(-c2ccccc2)s1,-13.5,-2.1%,?,-109.8*,-11.1%[15.4 µM]
CCN(C(=O)c1cn(CC)c(=O)c2cc(OC)c(OC)cc12)c1ccccc1F,·,-0.1%,·,·,·
Cc1ccc(OCc2cc(C(=O)N(C)CCc3nc4ccccc4[nH]3)no2)cc1C,26.5,-0.5%,35.5µM*,-3.1,1.5%
CC(C)CCn1c(=O)c2sccc2n2c(CCCC(=O)NCCc3ccccc3)nnc12,·,4.0%,·,-1.6,·
O=C(COc1ccccc1F)NC1CC(=O)N(c2ccc3c(c2)OCCO3)C1 (stereo not given),·,0.3%,·,·,·
COC(=O)c1ccc(N2NC(=O)/C(=C/c3cc(OC)c(OC)c(OC)c3)C2=O)cc1,-11.1,0.0%,12.6µM*,-15.9,?
O=C(NCc1ccccc1)c1ccc2c(=O)n(CCCN3CCCC3=O)c(=S)[nH]c2c1,-3.4,2.1%,-12.9%,-73.8*,26.9%
SMILES,TSHR antagonist,RXFP1 ag,gsp antagonist,RXFP1 antag,gsp ag
COc1cccc(N2CCN(C(=O)CCc3c(C)nc4c(c3C)c(=O)n(C)c(=O)n4C)CC2)c1,·,28.0%,·,·,·
Cc1cc(C(=O)CSc2nc3ccccc3c(=O)n2C)c(C)n1Cc1ccc2c(c1)OCO2,i,20µM*,?,-20.5,-10.0%
COc1ccccc1NC(=O)C1CCCN(c2ncnc3onc(-c4ccc(F)cc4)c23)C1 (stereo not given),·,1.7%,·,3.6,·
O=C(NCCc1ccccc1)c1ccc(CSc2nc3ccncc3n2Cc2ccccc2F)cc1,·,0.5%,·,-20.7,·
CC(=O)O[C@]1(C(C)=O)CC[C@H]2[C@@H]3C=C(Cl)C4=CC(=O)CC[C@]4(C)[C@H]3CC[C@@]21C,22.4,0.2%,-20.1%,-83.4*,·
COC(=O)c1ccccc1NC(=O)CSc1cc(-c2ccccc2)nc(C)n1,·,?,·,-16.0,·
COc1cc(/C=N/NC(=O)c2ccccn2)ccc1OC(=O)c1ccc(Br)cc1,-0.6,-0.3%,-6.5%,-33.6,-33.9%
O=C(c1ccccc1F)N1CCN(Cc2ccc3c(c2)OCO3)CC1,-24.5,-4.3%,6.1%,3.6,8.0%[15.4 µM]
COc1ccc(CNC(=O)CCCn2nc(C)n3ccnc3c2=O)cc1,6.0,?,5.5%,8.7,?
COc1cc(/C=N/NC(=O)c2ccccn2)ccc1OC(=O)c1ccccc1Br,-34.4,0.1%,?,-97.3*,-16.2%[15.4 µM]
CC[n+]1c(/C=C/c2ccc(OC)c(OC)c2)ccc2ccccc21,-0.6,-1.1%,-4.5%,-1.0,-32.1%
CC(=O)c1ccc(NC(=O)CN2CCN(S(=O)(=O)c3ccc4c(c3)OCCO4)CC2)cc1,·,·,·,8.4,-32.7%
CCC1CN(C(=O)Nc2cc(C)ccc2OC)c2cc(Cl)ccc2O1 (stereo not given),·,-0.5%,·,-60.9*,·
Cc1onc(-c2ccccc2)c1C(=O)Nc1cccc2nsnc12,-3.3,?,20.8%,-4.4,35.5µM*
Cc1cc(C)c(O)c(-c2n[nH]c3c2C(c2cccc(O)c2)N(Cc2ccco2)C3=O)c1 (stereo not given),7.7,-1.8%,-19.5%,-80.5*,-19.4%
Cc1cc(CNC(=O)C(C)n2cc([N+](=O)[O-])cn2)c2ccccc2n1 (stereo not given),2.6,?,9.0%,-7.9,6.3%[15.4 µM]
FC(F)(F)c1nc(N2CCCC2)ncc1-c1nnnn1-c1ccccc1,-32.0,1.0%,35.5µM*,22.4,-34.7%
Cc1ccc(C)c(OCCC(=O)OCC(=O)NCCNC(=O)COC(=O)CCOc2cc(C)ccc2C)c1,-0.1,1.7%,-8.6%,-62.0*,-11.7%[15.4 µM]
Cc1cnc2cc(Cl)ccc2c1SCC(=O)O,-7.6,20.7%,-5.1%,11.4,10µM*
NNC(=S)Nc1cccc(-c2n[nH]c(=S)o2)c1,-3.6,?,1.2%,-8.5,10µM*
